Reference: PubChem BioAssay AID435030 (The Scripps Research Institute Molecular Screening Center, 2010)
“And” between values parts separate entries of the source, which are not always exact repeats. Identical values can stand only once. Among all 330,000 compounds or so, about 940 (0.28%) were called active. Cut-off read from the data, not from the text of the source: active = inhibition above about 12%; inactive = the rest. The sample as a whole holds a higher share of actives than the screen did. Some structures have more than one record in an assay (separate samples or runs), and their calls can disagree.

Assay: growth inhibition of E. coli expressing H. pylori AddAB, primary screen, AddAB inhibitor project, absorbance (AID 435030);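 note: 0% = vehicle wells of infected cells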
Conditions: at 11.9 µM, stronger effect = higher value

Row | Compound | inhibition
1 | CCn1c(/C=C/c2ccc([N+](=O)[O-])o2)nc2ccccc2c1=O | 17.8% (active)
2 | Cc1c(C=O)c2ccccc2n1CC(=O)O | -5.83% (inactive)
3 | O=C(CSc1ccc(-c2ccccc2)nn1)NCC1CCCO1 (configuration not stated) | -1.35% (inactive)
4 | C=CC(=O)OCCOCCOCCOCCOC(=O)C=C | -0.85% (inactive)
5 | COC(=O)c1cc(S(=O)(=O)N2CCC(C(N)=O)CC2)oc1C | -2.11% (inactive)
6 | COC(=O)c1cc(S(=O)(=O)Nc2ccc(C)c(F)c2)c[nH]1 | 2.73% (inactive)
7 | O=C(OCC1O[C@@H](OC(=O)c2cc(O)c(O)c(O)c2)[C@@H](OC(=O)c2cc(O)c(O)c(O)c2)[C@@H](OC(=O)c2cc(O)c(O)c(O)c2)[C@@H]1OC(=O)c1cc(O)c(O)c(O)c1)c1cc(O)c(O)c(O)c1 (some centres not stated) | 27.8% (active)
8 | COc1ccccc1NC(=O)C1=C(C)Nc2ncnn2C1c1ccc(C)o1 (configuration not stated) | -0.48% (inactive)
9 | O=C(CNc1ccc(F)cc1F)NC(=O)NCc1ccco1 | -1.79% (inactive)
10 | CO/N=C(\C(=O)N[C@@H]1C(=O)N2C(C(=O)O)=C(COC(C)=O)CS[C@H]12)c1csc(N)n1 (stereo in doubt) | 98.8% (active) and 99.7% (active) and -0.42% (inactive)
11 | O=C(Cc1ccccc1)NNC1CC(=O)N(c2ccc(Br)cc2)C1=O (configuration not stated) | 0.17% (inactive)
12 | C#CCSc1nnc(-c2sc3ccccc3c2Cl)o1 | 1.12% (inactive)
13 | Cc1nnc(NC2=NCCCCC2)o1 | 0.25% (inactive)
14 | CC1CN(C(=S)Nc2ccccc2F)CC(C)O1 (configuration not stated) | -1.09% (inactive)
15 | CCCC(=O)OCC(=O)Nc1cc(Cl)ccc1[N+](=O)[O-] | 0.77% (inactive)
16 | C/[N+]([O-])=C\c1ccc([N+](=O)[O-])o1 | 79% (active)
17 | Cc1ccc(Cn2c(=N)c(S(=O)(=O)c3ccc(C)cc3)cc3c(=O)n4ccccc4nc32)cc1 | 1.33% (inactive)
18 | CC(=O)Nc1ccc(CN2CCN(Cc3ccc(F)c(F)c3)C(CCO)C2)cc1 (configuration not stated) | 2.22% (inactive)
19 | CC(=O)c1c(C)n([O-])c2ccccc2[n+]1=O | 38.5% (active)
20 | COc1ccc(CCNC(=O)/C(C#N)=C2\N=C(NC(=O)c3cccs3)c3ccccc32)cc1 | 3.86% (inactive)
21 | CCOCCCn1c(NN)nc2ccccc2c1=O | 1.87% (inactive)
22 | CC1(C)CC(N2CCN(C(c3ccccc3)c3ccccc3)CC2)=CC(=[N+]2CCCCC2)C1 | 1.52% (inactive)
23 | COc1ccc(Br)cc1/C=N/Nc1ccc(Cl)c(C(=O)O)c1 | 1.8% (inactive)
24 | Cc1nnc(SCC2=C(C(=O)O)N3C(=O)C(NC(=O)Cn4nc(C)c(Cl)c4C)C3SC2)s1 (configuration not stated) | -3.23% (inactive)

Row | Compound | inhibition
25 | CCn1cc(S(=O)(=O)c2cccc(C)c2)c(=O)c2cc(F)c(N3CCN(C)CC3)cc21 | -1.64% (inactive)
26 | C=CCNC(=O)c1cc(-c2ccccc2O)on1 | 96.1% (active)
27 | O=C(Nc1cccc(S(=O)(=O)N2CCOCC2)c1)C12CC3CC(CC(C3)C1)C2 | 0.82% (inactive)
28 | COC(=O)C1=C(C)N(C)C(=O)NC1c1ccc([N+](=O)[O-])o1 (configuration not stated) | 3.34% (inactive)
29 | O=C(Cc1c(F)cccc1Cl)Nc1ncc([N+](=O)[O-])s1 | 5.83% (inactive)
30 | COC(=O)N/N=C/c1c[n+]([O-])c2ccccc2[n+]1[O-] | 89.8% (active)
31 | Cc1cc(C)c2c(c1)cc(C)c1nnc(SCC(=O)Nc3cc(C)on3)n12 | 1.96% (inactive)
32 | COc1nc(N(C)C)nc(N2CC(=O)N(CCNS(=O)(=O)c3ccc(C)cc3)C2=N)n1 | -0.32% (inactive)
33 | Cc1cccc(NC(=O)Cn2cc(C(=O)c3ccco3)c3ccccc32)c1 | 13.8% (active)
34 | Brc1ccc(CN2CC[C@H]3C=CCc4cccc(c43)C2)cc1 | 4.02% (inactive)
35 | CCOc1cc(S(=O)(=O)NCc2ccc3c(c2)OCO3)ccc1F | 1.89% (inactive)
36 | O=C(Nc1cccnc1Cl)c1cc(-c2ccccc2O)on1 | 3.57% (inactive)
37 | CC1(C)c2[nH]c3ccccc3c2C[C@H]2C(=O)N(N)CC(=O)N21 | -0.5% (inactive)
38 | Cc1ccc(Sc2ccncc2S(N)(=O)=O)cc1 | 4.14% (inactive)
39 | O=C(CCS(=O)(=O)c1ccccc1)Nc1nc2c(s1)CCCC2 | -2.56% (inactive)
40 | CCCc1nnc(SCC(=O)Nc2ccc(C(=O)OCC)cc2)o1 | 2.66% (inactive)
41 | CCOc1ccc(C(C)=O)cc1COC(=O)CNC(=O)c1cccs1 | 3.06% (inactive)
42 | CCOc1ccccc1NC(=O)C12CC3CC(C1)CC(c1ccc(C)cc1)(C3)C2 | 78.7% (active)
43 | CCOC(=O)C1=NOC(Cn2cc(C(C)=O)c(=O)[nH]c2=O)C1 (configuration not stated) | 3.64% (inactive)
44 | CN1C(=O)c2ccc(C(=O)Nc3ccc(Br)cn3)cc2C1=O | -3.02% (inactive)
45 | CCOc1ccc(C(C)=O)cc1COC(=O)CN1C(=O)NC2(CCCC2)C1=O | 0.34% (inactive)
46 | O=C(O)C(c1ccccc1)N1C(=O)/C(=C\c2ccc(-c3cccc(Cl)c3)o2)SC1=S (configuration not stated) | 1.17% (inactive)
47 | NS(=O)(=O)c1cccc(NC(=O)COC(=O)c2cc([N+](=O)[O-])ccc2N2CCCC2)c1 | 0.9% (inactive)
